# Rows were chosen to be rich in hits. Some 7.6% of all compounds tested hit in one or more screens of this group.
# hERG WT inh: blocks the wildtype human KCNH2 potassium channel; Q12809; 0.37% of 340,000 active; activity change, % at 1.84 µM; U2OS, BacMam KCNH2, thallium flux FluxOr; stronger effect = lower value;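 active = maximum activity change below -70%; inconclusive = maximum activity change between -70% and -50%; inactive = maximum activity change above -50%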; also: % is scaled to controls: 0 for no effect and ±100 for the full control effect
# Target sequence (Q12809 whole entry, looked up): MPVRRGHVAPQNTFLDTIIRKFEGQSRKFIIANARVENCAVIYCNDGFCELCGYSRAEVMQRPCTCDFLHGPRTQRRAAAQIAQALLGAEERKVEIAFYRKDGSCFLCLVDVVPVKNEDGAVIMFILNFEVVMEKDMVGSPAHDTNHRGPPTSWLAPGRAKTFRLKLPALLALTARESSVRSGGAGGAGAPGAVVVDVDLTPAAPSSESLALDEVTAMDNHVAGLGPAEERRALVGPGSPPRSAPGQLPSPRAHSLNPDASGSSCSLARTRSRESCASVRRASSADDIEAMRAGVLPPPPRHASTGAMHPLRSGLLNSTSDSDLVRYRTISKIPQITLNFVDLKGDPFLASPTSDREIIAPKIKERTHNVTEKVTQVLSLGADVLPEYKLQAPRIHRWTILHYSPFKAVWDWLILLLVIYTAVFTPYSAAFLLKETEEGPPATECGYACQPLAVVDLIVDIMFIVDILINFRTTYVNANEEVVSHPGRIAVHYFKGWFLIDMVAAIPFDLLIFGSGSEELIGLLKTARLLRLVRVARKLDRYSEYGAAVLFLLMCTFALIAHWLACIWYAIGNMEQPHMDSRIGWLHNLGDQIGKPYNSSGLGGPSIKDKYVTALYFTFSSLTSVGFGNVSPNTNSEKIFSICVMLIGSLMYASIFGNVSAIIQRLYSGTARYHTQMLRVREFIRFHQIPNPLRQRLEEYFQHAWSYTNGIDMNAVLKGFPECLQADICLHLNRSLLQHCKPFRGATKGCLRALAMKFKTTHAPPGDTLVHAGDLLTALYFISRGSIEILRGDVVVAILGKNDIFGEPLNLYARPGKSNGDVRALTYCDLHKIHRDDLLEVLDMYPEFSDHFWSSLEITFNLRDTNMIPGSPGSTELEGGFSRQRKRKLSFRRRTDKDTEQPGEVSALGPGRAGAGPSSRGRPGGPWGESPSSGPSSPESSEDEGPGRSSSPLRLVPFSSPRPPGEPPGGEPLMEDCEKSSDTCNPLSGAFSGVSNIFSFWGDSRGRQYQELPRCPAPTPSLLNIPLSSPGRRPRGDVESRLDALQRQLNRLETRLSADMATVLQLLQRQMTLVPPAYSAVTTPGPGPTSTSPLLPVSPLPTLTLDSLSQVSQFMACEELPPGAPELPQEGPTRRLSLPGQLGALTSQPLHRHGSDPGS
#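 U2OS cells transduced with wild-type KCNH2 virus are loaded with FluxOr dye for 45 min, and thallium flux is measured in kinetic reads before and after stimulation buffer. Rate constants are normalized to DMSO controls.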
# MCF10A rerep: DNA re-replication induction in MCF 10a cells. MCF 10A DNA re-replication, Hoechst nuclear intensity, 48 h. Potency, µM (doses to about 46.1 µM), for inactives: at the highest dose activity, positive = re-replication, actives largely listed as activators. 2.9% of 350,000 active; also: potency is read from the fitted curve at half-maximal effect; % of control where 0% means no effect; nearly all actives have a fitted effect of over 50% in size
# KB-3-1 tox: KB-3-1 parental cell cytotoxicity; KB-3-1 viability, CellTiter-Glo ATP luminescence, 72 h; Potency, µM (titrated, usually from 46.1 µM), actives largely listed as cytotoxic; 1.4% of 400,000 active; AID 1347075; also: potency is read from the fitted curve at half-maximal effect; % is scaled to controls: 0 for no effect and ±100 for the full control effect; nearly all actives have a fitted effect of over 60% in size
#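 Parental KB-3-1 adenocarcinoma cells in phenol-red-free DMEM with 10% FBS were pin-treated with compounds at several concentrations, incubated 72 h at 37 °C, and viability read by CellTiter-Glo luminescence; concentration-effect curves were fitted after normalization.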
# KB-V1 cytotox: kills drug-selected multidrug resistant KB-V1 cells; KB-V1 MDR cells viability, CellTiter-Glo, 72 h; Potency, µM (series often up to 46.1 µM), most hits filed as cytotoxic; 3.4% of 400,000 active; AID 1347076; also: potency is read from the fitted curve at half-maximal effect; % is scaled to controls: 0 for no effect and ±100 for the full control effect; nearly all actives have a fitted effect of over 60% in size
#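 KB-V1 cells (P-gp-expressing MDR subline of KB-3-1) in phenol-red-free DMEM with 10% FBS were exposed to library compounds over a concentration series for 72 h at 37 degrees C. Viability read by CellTiter-Glo luminescence; concentration-effect curves fitted after normalization.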
# SW480 rereplic: induces DNA re-replication in SW480 colon adenocarcinoma cells. 1.8% of 340,000 active. AID 624297. Potency, µM (doses to about 46.1 µM), without a hit: top-dose re-replication activation, hits mostly activators. SW480 DNA re-replication, Hoechst DNA content imaging, 48 h; also: potency is read from the fitted curve at half-maximal effect; % of control where 0% means no effect; nearly all actives have a fitted effect of over 55% in size
#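 SW480 cells exposed to compounds for 48 hr at 37 C, 5% CO2, then Hoechst-stained 40 min. Nuclear DNA content imaged by fluorescence scanning (405 nm excitation, 500-530 nm emission); re-replication scored as increased high-intensity nuclei.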
# KCNH2 3.1 inh: inhibitors of human KCNH2 3.1 potassium channel isoform; U2OS KCNH2 3.1, thallium flux FluxOr; stronger effect = lower value; activity change, % (tested at about 1.8 µM); 0.95% of 340,000 active;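 active = maximum activity change below -70%; inconclusive = maximum activity change from -70% to -50%; inactive = maximum activity change above -50%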;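 also: thallium influx rate constant from kinetic fluorescence after stimulation buffer; % is scaled to controls: 0 for no effect and ±100 for the full control effect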
#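 Virally transduced U2OS (3.1 isoform, 4 h infection in dark at RT) → overnight 37 C → FluxOr + Red40 in HBSS/HEPES, 45 min → stimulation buffer, 2 min kinetic read → rate constant vs DMSO controls.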
# Starred values were filed as active, the others as inactive; i = inactive; ? = inconclusive; / = no result given. Unless noted, calls follow the shape of the dose curve; as a rule, active = well fitted curve in the direction sought with a large enough effect; inconclusive = small, poorly fitted or top-dose-only effect, or another doubt; inactive = no such curve, though single readings can be large; an effect the other way counts as inactive or inconclusive.
SMILES,hERG WT inh,MCF10A rerep,KB-3-1 tox,KB-V1 cytotox,SW480 rereplic,KCNH2 3.1 inh
O=C(NCCN1CCOCC1)c1cc(Sc2ccc(F)cc2F)nc2ccccc12,0,2%,i,i,-3%,-6
Cc1ccc(C(O)CCc2ccc(N)cc2)cc1 (centres undefined),1,12%,i,i,0%,0
Cc1ccc2[nH]c3c(N4CCc5ccccc5C4)ncnc3c2c1,-3,?,?,?,3%,-5
Cc1ccc(C(=O)Nc2ccc(S(=O)(=O)N3CCCC3)cc2)o1,-5,-1%,i,?,2%,-11
CCOc1ccc(C(=O)OCC(=O)c2c(N)n(C)c(=O)n(C)c2=O)cc1OCC,3,6%,i,i,-2%,1
COC(=O)C1(CC2CC(c3ccncc3)=NO2)CCN(C(=O)OC(C)(C)C)CC1 (centres undefined),-6,?,i,?,0%,-5
O=C(c1ccc(F)cc1)C(CN1CCOCC1)c1ccccc1 (centres undefined),3,5.2µM*,?,?,?,13
Cc1ccc(CNC(=O)CCCCCn2c(=O)[nH]c3ccccc3c2=O)cc1,/,/,i,i,/,/
CC[n+]1ccc(/C=C/c2ccc(N(C)C)cc2)c2ccccc21,-3,4%,1.2µM*,i,-39%,4
O=C1C=CC(=O)N1c1cccc(-c2ccccc2)c1,2,21µM*,i,i,?,4
C=CCn1c(SCC(=O)NC)nc2sc3c(c2c1=O)CCC3,-6,23%,i,2.1µM*,-3%,-2
O=C(NCCc1ccccc1)c1ccc(Nc2nc3ccccc3n3nnnc23)cc1,/,/,i,i,/,/
O=C(COc1ccc(S(=O)(=O)NC2CCCCC2)cc1Cl)Nc1ccc2c(c1)OCO2,-24,?,?,10µM*,2%,3
CNC(=S)N/N=C/c1ccc(-c2ccc(C(=O)O)cc2)o1,-22,?,i,6.5µM*,?,16
Cc1cccc(CNc2ncnc3ccc(-c4ccoc4)cc23)c1,/,2.6µM*,i,i,8%,/
N#Cc1c(Nc2ccc(Cl)cc2)s[nH]c1=O,0,18µM*,i,i,?,-2
CC1CCc2c(sc(NC(=O)CSc3nc4c(c(C(F)(F)F)n3)CCc3ccccc3-4)c2C(N)=O)C1 (centres undefined),-15,?,i,?,2%,0
CC(C)(C)C(=O)Nc1cccc(C(=O)Nc2cc(C(=O)O)cc(C(=O)O)c2)c1,2,-64%,i,i,-10%,0
CCn1c(O)c(/C=C/C=C/C=Nc2ccccc2)sc1=S,-226*,8%,i,?,-1%,-184*
Cc1cc(C(F)F)n2nc(C(=O)Nc3sc4c(c3C#N)CCC4)nc2n1,1,-34%,i,21µM*,15%,1
COc1cc2c(-c3cc(Br)ccc3O)nc3c(c(C)nn3-c3ccccc3)c2cc1OC,/,/,i,i,/,/
Cc1ccc(CCNC(=O)c2cc3c(s2)-c2c(C)cccc2OC3)cc1,/,/,?,i,/,/
O=C(CN(CCc1ccccc1)S(=O)(=O)c1ccc(Cl)cc1)N/N=C/c1ccc2c(c1)OCO2,-1,-1%,i,9.2µM*,-53%,?
NC(=O)N(N)c1nc(N2CCCC2)nc(N2CCCC2)n1,2,-8%,i,i,3%,4
COCCn1nnnc1C(c1cc2c(C)cc(C)cc2[nH]c1=O)N1CCCCCC1 (centres undefined),-11,-3%,i,i,21%,10
SMILES,hERG WT inh,MCF10A rerep,KB-3-1 tox,KB-V1 cytotox,SW480 rereplic,KCNH2 3.1 inh
O=C(NCc1ccco1)/C(=C/c1ccccc1)NC(=O)c1ccco1,-92*,-4%,i,i,?,-2
CCOc1ccc(CCNC(=O)c2cccc(S(=O)(=O)N3CCOCC3)c2)cc1OCC,-7,2%,i,i,-5%,3
C[C@@H]1CCCCO[C@H](CN(C)C(=O)c2ccncc2)[C@H](C)CN([C@@H](C)CO)C(=O)c2cc(NC(=O)c3ccccc3)ccc2O1,-10,/,i,i,/,-12
COc1ccc(-c2cc(-c3nnc(COC(=O)C4CC4)o3)c3ccccc3n2)cc1OC,0,?,?,?,21µM*,-1
O=C1C2C3C=CC(C3)C2C(=O)N1CCCCCCN1C(=O)C2C3C=CC(C3)C2C1=O (centres undefined),0,11%,?,18µM*,-2%,18
Cc1ccc2nc(-c3cccnc3)oc2c1,-221*,-4%,i,i,-4%,-180*
Cc1ccc(NC(=O)C2CCN(c3cc(C)nc4c(-c5ccc(Cl)cc5)c(C)nn34)CC2)c(C)c1,/,/,i,i,/,/
CCOc1ccc(-c2nnn(CC(=O)Nc3cc(OC)ccc3OC)n2)cc1OCC,-11,5%,i,i,-3%,12
CCCc1cc(N2CCCC(C(=O)Nc3c(OC)cccc3OC)C2)n2ncnc2n1 (centres undefined),10,?,i,i,7%,2
O=S(=O)(Nc1cc(Sc2cccc3cccnc23)c(O)c2ccccc12)c1ccccc1,/,23µM*,/,/,8.2µM*,/
COc1ccc(-n2nc(C(=O)NCC(=O)NCCN(C)C)c3ccccc3c2=O)cc1,/,1%,i,?,-25%,10
Cc1ccc2c(c1)Oc1ccc(NC(=O)CCl)cc1C(=O)N2,i,5.8µM*,5.8µM*,9.2µM*,2.3µM*,-7
CCCn1c(CN2CCN(C(=O)OCC)CC2)nc2cc([N+](=O)[O-])ccc21,8,9%,i,?,-2%,-1
C=CCc1cc(C(=O)N2CCCCC2)ccc1O,6,-1%,?,21µM*,1%,-1
O=C(CSc1ccc(F)cc1)NC(=O)NCc1ccccc1,-23,17%,i,i,0%,-6
CCCNC(=O)C1=CC(c2ccc3c(c2)OCO3)=NS(=O)(=O)N1C,/,/,i,i,/,/
CCOCCCNC(=S)NNC(=O)CCn1nc(C)c(Br)c1C,12,0%,i,15µM*,?,22
COc1ccc(C(=O)Nc2ccc(S(=O)(=O)N3CCc4ccccc43)cc2)cc1,5,?,2.9µM*,2.6µM*,6%,-13
O=C(NCc1cccnc1)c1cc(Sc2cccc(Cl)c2)nc2ccccc12,-17,?,?,16µM*,1%,2
COc1ccc(C(=O)NCCS(=O)(=O)NCc2ccccc2)cc1,-2,4%,i,i,-112%,4
CCc1ccc(NC(=O)CSc2ccc(-c3ccccn3)nn2)cc1,10,12µM*,?,i,12%,11
